Source: PubChem (National Center for Advancing Translational Sciences (NCATS))
L3MBTL1 block: L3MBTL1 (human) inhibition; Q9Y468; AlphaScreen L3MBTL1–H3K9me1 peptide binding; 0.66% of 230,000 active; Potency, µM (titrated, usually from 57.1 µM), actives largely listed as inhibitors; note: nearly all actives have a fitted effect of over 60% in size
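L3MBTL1 (50 nM) pre-complexed 30 min with biotinylated H3(1-15)K9me1 peptide (75 nM), then compounds added for 30 min at room temperature; AlphaScreen streptavidin donor/nickel chelate acceptor beads (10 ug/mL final) read after 30 min dark incubation.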
PI5P4K alpha inh: PI5P4K alpha (human) kinase inhibition; P48426; PI5P4Kalpha enzyme, ADP-Glo luminescence, 60 min; hits give low values; max response, %; 1.2% of 330,000 active; AID 652105; active = max response of -50% or lower; inconclusive = between -30% and -50%; inactive = -30% or higher; note: value at the top dose of about 77 µM
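Controls without substrate or without enzyme flank wells where PI5P4Kalpha converts substrate using 5 microM ATP (final). Incubation lasts 60 minutes at room temperature; ADP formed is read by ADP-Glo luminescence.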
JMJD2A Tudor inh: JMJD2A Tudor domain (human) inhibition. O75164. AlphaScreen JMJD2A-Tudor / H3K4me3 peptide binding. Potency, µM (top dose mostly 114 µM), usual class: inhibitors. 4.4% of 390,000 active. AID 504339; note: nearly all actives have a fitted effect of over 50% in size
HP1b chromo inh: inhibitors of HP1-beta chromodomain binding to methylated histone tails | 0.56% of 390,000 active | AID 540317 | P83916 | Potency, µM (titrated, usually from 114 µM), most hits filed as inhibitors | AlphaScreen HP1-beta / biotin-H3K9me3 peptide binding; note: nearly all actives have a fitted effect of over 70% in size
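Compound inhibition of the preformed complex between 50 nM HP1-beta and 50 nM biotinylated H3K9me3 peptide was read by AlphaScreen. Buffer was PBS pH 7.4 with 0.01% Tween-20. Incubations ran 30 min at room temperature, with 10 ug/mL donor/acceptor beads.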
JMJD2E inh: inhibitors of human JMJD2E histone demethylase. B2RXH2. JMJD2E catalytic domain, FDH-coupled NADH fluorescence (FDH is formaldehyde dehydrogenase). Potency, µM (titrated, usually from 57.1 µM), usual class: inhibitors. AID 2147. 1.6% of 230,000 active; active = well fitted inhibition curve with a large enough effect, not every such curve was filed as active; inconclusive = small, poorly fitted or top-dose-only effect, or another doubt; inactive = no such curve, though single readings can be large or run the other way; note: nearly all actives have a fitted effect of over 50% in size
BAZ2B block: inhibitors of human BAZ2B bromodomain; Q9UIF8; AlphaScreen BAZ2B-H3K14Ac peptide displacement; Potency, µM (series often up to 114 µM), usual class: inhibitors; 4.4% of 360,000 active; note: nearly all actives have a fitted effect of over 60% in size
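Multi-concentration screen (max 110 uM) measuring displacement of acetylated histone H3 peptide from BAZ2B by AlphaScreen, using 50 nM protein, 50 nM peptide and 10 ug/mL streptavidin donor plus Ni-chelate acceptor beads.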
Numbers stand for hits; - = inactive; ? = inconclusive; . = no result given. In the library only some 5.7% were active in any assay of this set; here they are far more common. Unless noted, calls come from the whole dose curve; as a rule, active = well fitted inhibition curve with a large enough effect; inconclusive = small, poorly fitted or top-dose-only effect; inactive = no such curve, though single readings can be large or run the other way.

SMILES | L3MBTL1 block | PI5P4K alpha inh | JMJD2A Tudor inh | HP1b chromo inh | JMJD2E inh | BAZ2B block
COc1ccccc1Nc1c2c(nc3ccc(NC(=O)c4ccc(OC)c(OC)c4)cc13)CCCC2 | . | . | ? | - | . | ?
COc1cccc(/C=N/NC(=O)CNC(=O)COc2cccc(C)c2)c1O | - | - | - | - | 2.82µM | -
COc1ccc(/C=C2\SC(=S)N(CCC(=O)NC3CCCC3)C2=O)cc1OC | . | - | - | - | . | -
CCN1/C(=C2\C(=O)N(C)C(=S)N2C)C=Cc2cc(OC)ccc21 | - | - | ? | ? | ? | 56.2µM
CCS(=O)(=O)c1ccc(OC)c(N=Nc2ccc(O)c3ncccc23)c1 | . | - | 40µM | - | 18µM | 8.9µM
Cc1nc(Cl)c(C(=O)NCCc2ccccc2)c(C)c1[N+](=O)[O-] | . | - | - | - | . | -
COc1ccccc1N1CCN(C(=O)C2CCN(S(=O)(=O)c3cccs3)CC2)CC1 | . | . | - | - | . | -
COc1ccc(CNC(=O)c2cc(-c3ccc(OC)c(OC)c3)nc3n[nH]c(-c4ccc(C)cc4)c23)cc1 | . | . | - | - | . | -
COc1cc(OC)cc(-c2nc3n(n2)C(c2ccccc2)C(C(N)=O)=C(C)N3)c1 (stereo unspecified) | . | . | - | - | . | -
COc1ccccc1COCC(O)CNCCc1ccc(C(F)(F)F)cc1 (stereo unspecified) | . | - | 79.4µM | - | . | 25.1µM
COc1ccc(OC)c(Nc2nc(-c3sc(NC(=O)CC(C)C)nc3C)cs2)c1 | - | - | 44.7µM | ? | ? | ?
O=C(O)c1ccc(N/N=C/c2cn(Cc3ccc(F)cc3)c3ccccc23)cc1 | - | ? | 56.2µM | - | ? | 44.7µM
CCOc1ccc(Nc2ccc(S(=O)(=O)N3CCOCC3)cc2[N+](=O)[O-])cc1 | . | - | . | . | . | .
Cc1cccc(Oc2ccc(NC(=O)c3ccccc3C(=O)O)cc2)c1C | - | - | - | - | - | ?
O=C(COc1ccccc1)Nc1nn[nH]n1 | . | - | 79µM | - | - | 79µM
Cc1cccc(C)c1NC(=O)C(NS(=O)(=O)c1ccc2c(c1)CCC(=O)N2)c1ccccc1 (stereo unspecified) | . | . | - | - | . | -
Cc1cc(C)n(CC(O)CN2c3ccccc3Sc3ccccc32)n1 (stereo unspecified) | - | - | 31.6µM | - | - | 50.1µM
O=C(N/N=C/c1cc(Cl)cc([N+](=O)[O-])c1O)c1cccc(S(=O)(=O)N2CCOCC2)c1 | ? | ? | 39.8µM | - | . | 25.1µM
CCCCOc1ccc(S(=O)(=O)NC(=O)C2(C)CCN2C(=O)Cc2ccccc2Cl)cc1 (stereo unspecified) | . | - | . | . | . | .
Cc1ccc2nc(NC(=O)c3ccc(N4C(=O)CCC4=O)cc3)sc2c1 | - | -54 | - | - | - | ?
O=C(O)c1ccccc1N=Nc1c(O)[nH]c2ccc([N+](=O)[O-])cc12 | . | - | ? | 71µM | . | 50µM
C=CC[n+]1c(-c2ccc(OCC)cc2)csc1NNC(=O)Nc1ccccc1 | . | . | 22µM | 14µM | - | 10µM
COc1ccc(-c2csc3ncnc(N4CCN(c5ccccc5)CC4)c23)cc1 | - | - | ? | - | . | ?
O=C(N/N=C/c1cc(Cl)cc(Cl)c1O)c1ccncc1 | 28µM | - | 22µM | - | ? | 10µM
COc1ccc(OC)c(-c2cc(C(=O)NC(C)c3ccccc3)no2)c1 (stereo unspecified) | . | . | - | - | . | -
SMILES | L3MBTL1 block | PI5P4K alpha inh | JMJD2A Tudor inh | HP1b chromo inh | JMJD2E inh | BAZ2B block
COc1cccc(C(=O)NC(=S)Nc2ccccc2N2CCCCC2)c1 | . | - | ? | - | . | ?
COC(=O)[C@@H]1[C@@H]2C[C@H]3c4[nH]c5cc(OC)ccc5c4CCN3C[C@@H]2C[C@H](OC(=O)c2cc(OC)c(OC)c(OC)c2)[C@H]1OC | . | . | . | . | 10µM | .
COC(=O)C1CCN(S(=O)(=O)c2c[nH]c(=O)[nH]c2=O)CC1 | . | - | . | . | . | .
COc1ccc(O)c(/C=N/n2c(-c3ccco3)csc2=Nc2cccnc2)c1 | - | - | - | - | - | ?
COc1cccc(NC(=O)CN(C)C(=O)c2ccc3c(c2)CC(c2ccccc2)OC3=O)c1 (stereo unspecified) | - | - | 89µM | - | . | ?
O=C(Oc1ccccc1F)c1nc(SCc2ccccc2F)ncc1Cl | . | . | - | - | . | -
O=C1NC(=O)/C(=C\c2ccc(OCc3cccc([N+](=O)[O-])c3)cc2)N1 | . | - | - | - | - | -
CCOc1ccc(-c2nnc(SCC(=O)c3ccccc3)n2-c2ccccc2)cc1 | . | . | - | - | . | -
O=C1/C(=C\c2ccco2)SC(=S)N1c1ccccc1 | ? | - | - | ? | 20µM | ?
CC(C)c1ccc(S(=O)(=O)N2CCN(C(=O)C3CCCC3)CC2)cc1 | . | - | - | - | . | -
C#CCOCCOCCOCCNc1nc(N2CCN(C(=O)[C@H](CC(N)=O)n3cc([C@@H](N)CC(N)=O)nn3)CC2)nc(N2CCN(C(=O)[C@H](CC(N)=O)n3cc([C@@H](N)CC(N)=O)nn3)CC2)n1 | - | - | 25µM | - | . | .
O=C(O)C1Nc2ccccc2C2C=CCC12 (stereo unspecified) | . | . | 3.55µM | 11.2µM | . | .
Cc1nn(-c2ccccc2)c2c1N(CCCC(=O)NCc1ccc(N(C)C)cc1)C(=O)CS2 | . | . | 56µM | - | . | ?
O=c1cc(-c2ccccc2)oc2c(O)c(O)ccc12 | . | . | . | . | 7.94µM | .
COc1cc(OC)c(NC(=O)c2c(N3CCCC3=O)c3cc(C)ccc3n2C)cc1Cl | . | . | - | - | . | -
